This is a sample that favours compounds with a hit; in the whole collection about 4.3% have one here.
GRIN3A LBD mod = NR3A (human) ligand-binding domain modulation | Tm shift relative to glycine control, % at 25 µM | 340,000 compounds, 2.5% hits | AID 1259313 | NR3A LBD differential scanning fluorimetry, Tm shift; 0% = protein alone, 100% = glycine-bound protein;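 active = melting temperature shift of at least 10% of the positive control shift, at one fixed dose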
NadD inh = blocks S. aureus nicotinate mononucleotide adenylyltransferase; inhibition, % at 20 µM; purified NadD enzyme, colorimetric absorbance read-out; 360,000 compounds, 0.78% hits; in the data active = inhibition above about 26%
rCAG binder = binds r(CAG) RNA repeats | r(CAG) RNA repeat, TO-PRO-1 dye displacement fluorescence | inhibition, % at 3 µM | 370,000 compounds, 1.3% hits;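 active = inhibition above the plate cutoff, the mean of all test compounds on that plate plus 3 SD, cut at about 35% in these data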;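 note: 0% = DMSO alone and 100% = 100 µM mitoxantrone as full dye displacement; higher means more dye released from RNA so lower well fluorescence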
FAS TE block = blocks the thioesterase domain of human fatty acid synthase; inhibition, % at 15 µM; recombinant FAS-TE, OMFH fluorogenic substrate, fluorescence endpoint; 360,000 compounds, 0.67% hits; AID 602261;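 active = compounds whose normalised, plate-corrected inhibition of enzyme fluorescence in the single-dose primary screen is 50% or more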;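 note: 0% = DMSO with enzyme and 100% = substrate without enzyme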
rCAG bind conf = r(CAG) RNA repeat binding, confirmation. TO-PRO-1 dye displacement fluorescence. shares compounds with rCAG binder. 4,300 compounds, 70% hits. inhibition, % at 3 µM;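 active = inhibition above a per-plate cutoff, the mean inhibition of sample wells plus 3 SD, cut at about 35% in these data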;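 note: loss of TO-PRO-1 fluorescence as compound displaces dye from 1x1 AA loop RNA; 0% = DMSO only wells and 100% = 100 µM mitoxantrone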
dCAG dye counter = DNA CAG dye complex inhibition counter-screen; inhibition, % at 3 µM; 4,300 compounds, 94% hits; d(CAG) DNA oligo TO-PRO-1 dye displacement, fluorescence; shares compounds with rCAG binder;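 active = inhibition above its plate's cutoff, the mean test-well inhibition plus 3 SD, cut at about 4.8% in these data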;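 note: 0% = DNA dye mix with DMSO and 100% = 100 µM mitoxantrone; hits displace the dye from DNA and so lower well fluorescence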
* = called active by the depositor; . = not tested or not shown; ! = not confirmed by another sample.

SMILES | GRIN3A LBD mod | NadD inh | rCAG binder | FAS TE block | rCAG bind conf | dCAG dye counter
COc1cccc(N2C(=O)NC(=O)/C(=C/c3ccc([N+](=O)[O-])s3)C2=O)c1 | -8 | 10 | 59* | 1 | 43* | 20*
N=c1c2c(-c3ccccc3)c(-c3ccccc3)n(Cc3ccccc3)c2ncn1C1CCC(O)CC1 (stereo not drawn) | . | . | 5 | . | . | .
COc1ccc(CN2C(=O)CC(=O)NC2=S)cc1 | -2 | -2 | 38* | -8 | 11 | 4
O=P(NS(=O)(=O)c1ccc(Br)cc1)(Oc1ccccc1)Oc1ccccc1 | -36 | 4 | 73* | 20 | 63* | 25*
CCc1cc(OC)c(CCN)cc1OC | . | . | 1 | . | . | .
CCCCn1c(N)c(C(=O)OCCOC)c2nc3ccccc3nc21 | 0 | 1 | -1 | -4 | . | .
COc1ccccc1N1C(=O)NC(=O)/C(=C/c2ccc([N+](=O)[O-])s2)C1=O | -4 | . | 84* | . | 60* | 28*
C[C@]12CC[C@H](O)CC1=CC[C@@H]1[C@@H]2CC[C@]2(C)C(=O)CC[C@@H]12 | -4 | 4 | -2 | 0 | . | .
Cc1ccc2c(c1)C1CN(C)CCC1N2C(=S)Nc1cccnc1 (stereo not drawn) | -2 | 7 | -2 | -4 | . | .
O=C(CN1C(=O)[C@@H](Cc2ccccc2)N=C(c2ccccc2)c2ccccc21)NC1CCCCC1 | . | . | 6 | . | . | .
C=C(CO)CC1CC(O)[C@]2(C)OC3CC4OC5C[C@]6(C)O[C@]7(C)CCC8OC9C[C@]%10(C)OC%11C(C)=CC(=O)OC%11CC%10OC9C[C@@H](C)C8OC7CC6O[C@]5(C)C/C=C\C4OC3CC2O1 (stereo partly drawn) | -1 | -12 | 3 | 1 | . | .
Cc1cc(OCC(=O)N[C@@H](Cc2ccccc2)C(=O)O)c2c3c(c(=O)oc2c1)CCCC3 | -1 | 4 | 46* | 6 | 37* | 7.9*
O=C1NC(=O)N(Cc2ccco2)C(=O)/C1=C\c1cccn1CCOc1ccc(Cl)cc1 | -11 | 17 | 35* | -7 | 11 | 7.6*
N#CC1c2ccccc2-n2nncc2CN1C(=O)c1ccc([N+](=O)[O-])o1 (stereo not drawn) | . | . | 1 | . | . | .
O=[N+]([O-])c1cccc(O)c1 | 2 | 1 | 1 | -5 | . | .
Oc1ccc(/C=N/NP(=S)(c2ccccc2)c2ccccc2)c(O)c1O | 1 | 13 | 37* | 5 | 56* | 28*
O=C(NCCN1CCC2(CC1)C(=O)NCN2c1ccccc1)c1ccc(Cl)c(Cl)c1 | . | . | 2 | . | . | .
c1ccc(CN2Cc3ccccc3-n3nncc3C2)nc1 | . | 4 | 2 | -6 | . | .
CCOC(=O)c1cccc([P+](=O)O)c1 | -1 | 3 | -2 | -5 | . | .
O=C1CC(=O)N(Cc2ccccc2)C(=O)N1Cc1ccccc1 | -11 | -1 | 46* | -8 | 9 | 6.3*
CN1OC[C@@H]2CN3C4(C[C@@H]21)c1ccccc1C3(c1ccccc1)c1ccccc14 | . | . | 2 | . | . | .
COc1ccc(N2C(=O)NC(=O)/C(=C\c3ccc([N+](=O)[O-])s3)C2=O)cc1 | -7 | 9 | 76* | -1 | 54* | 21*
CC1=NNC(=O)C1Br (stereo not drawn) | -3 | 1 | 1 | -4 | . | .
Cc1ccc(N2Cc3ccccc3-n3nncc3C2)cc1 | . | . | 2 | . | . | .
O=P(NS(=O)(=O)c1ccc(Cl)cc1)(Oc1ccccc1)Oc1ccccc1 | . | 0 | 62* | 26 | 59* | 19*
SMILES | GRIN3A LBD mod | NadD inh | rCAG binder | FAS TE block | rCAG bind conf | dCAG dye counter
Cc1cccc(OCCn2cccc2/C=C2/C(=O)NC(=O)N(Cc3ccco3)C2=O)c1 | -8 | 3 | 35* | -5 | 11 | 7.7*
COc1ccc(N2C(=O)/C(=C/C=C/c3ccccc3[N+](=O)[O-])C(=O)NC2=S)cc1 | 100* | . | 84* | . | 78* | 44*
Oc1ccccc1/C=N/NP(=S)(c1ccccc1)c1ccccc1 | 4 | -7 | 6 | 30 | . | .
Cc1cc(N2CCNC[C@@H]2C)ccc1N1CC[C@@H](O)C1 | . | . | 5 | . | . | .
CN1C(=O)/C(=C/c2cccn2-c2ccc3ccccc3c2)C(=O)NC1=S | -1 | 44* | 63* | -4 | 22 | 16*
Cc1ccc(/C=C2/C(=O)NC(=O)N(CCc3ccc(F)cc3)C2=O)o1 | 3 | 3 | 28 | -2 | . | .
Cc1ccc(/C=C2\C(=O)NC(=S)N(c3ccccc3F)C2=O)s1 | -8 | 16 | 35* | -14 | 16 | 8.2*
Cc1ccc(C)c(NP(=O)(Oc2ccccc2)Oc2ccccc2)c1 | -1 | 0 | -5 | 12 | . | .
O=C(NN=Cc1ccc(N(CCCl)CCCl)cc1)C(=O)c1c[nH]c2ccccc12 | 8 | 27 | 11 | 18 | . | .
O=C1CC(=O)N(Cc2ccccc2)C(=O)N1 | 0 | -5 | 4 | -5 | . | .
CC1([N+](=O)[O-])COP(=O)(Nc2cccc(Cl)c2)OC1 (stereo not drawn) | 0 | -5 | 0 | -6 | . | .
Cc1ccc(S(=O)(=O)NP(=O)(Oc2ccccc2)Oc2ccccc2)cc1 | 1 | 5 | 40* | -6 | 36* | 9.7*
Clc1cc(Cl)cc(CN2Cc3cc(Br)ccc3-n3nncc3C2)c1 | . | . | 2 | . | . | .
COC(=O)C1C(O)C(C)C(O)C(C)/C=C\C=C(/C)C(=O)Nc2c(C)c(OC(C)=O)c3c(c2O)C(=O)C(C)=C2OCOC(=C23)/C(C)=C/C(C)(O)C(O)C(C)C1O (stereo not drawn) | -1 | 6 | 47* | -5 | 24 | 6.5*
Nc1c(Br)cc2c3c(cccc13)-c1ccccc1-2 | 8 | . | 16 | . | . | .
O=C(NCP(=O)(Oc1ccccc1)Oc1ccccc1)OCc1ccccc1 | . | -11 | 69* | 9 | 2 | -1
COc1ccc(N2C(=O)NC(=O)/C(=C/c3ccc([N+](=O)[O-])s3)C2=O)cc1 | -4 | 17 | 69* | -2 | 50* | 21*
CCCCn1c(NS(=O)(=O)c2ccc(C)cc2)c(C(=O)OCC)c2nc3ccccc3nc21 | 13* | 23 | 36* | 7 | 18 | 5.8*
CC(C)N1C(=O)/C(=C/C=C/c2ccco2)C(=O)N(Cc2ccco2)C1=O | -3 | 17 | 45* | -8 | 22 | 11*
CCOP(=O)(C#CC(C)(C)C)C(C)(O)c1ccccc1 (stereo not drawn) | -1 | 1 | -4 | -8 | . | .
O=C1NC(=O)N(CCC2=CCCCC2)C(=O)/C1=C\c1cccs1 | 6 | 27 | 42* | -11 | 6 | 3
CC(C)NC1(c2ccccc2)CCCCC1 | . | . | 4 | . | . | .
CC1=C(C)CN2CC(C#N)=C(N)C2C1 (stereo not drawn) | . | 10 | . | 1 | . | .
CN(C)[C@@H]1C(=O)C(C(N)=O)=C(O)[C@@]2(O)C(=O)C3=C(O)c4c(O)cccc4[C@@](C)(O)[C@H]3[C@H](O)[C@@H]12 | -8 | 38*! | 70* | 8 | 67* | 34*
COc1ccc(N2C(=O)/C(=C/c3cccs3)C(=O)NC2=S)cc1 | 3 | 0 | 23 | -4 | . | .
CC(C)(C#CC(=O)O)OOC(c1ccccc1)(c1ccccc1)c1ccccc1 | 8 | -2 | 53* | 19 | 57* | 20*
